High-throughput results as filed in PubChem.
Sampled rows, rich in hits. Any-hit rate of the full collection: about 2.9%.
FAS-TE inh – inhibitors of human fatty acid synthase thioesterase domain; AID 602261; recombinant FAS-TE, OMFH fluorogenic substrate, fluorescence endpoint; inhibition, % at 15 µM; P49327; hit rate 0.67% among 360,000;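 active = compounds whose normalised, plate-corrected inhibition of enzyme fluorescence in the single-dose primary screen is 50% or more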;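 note: 0% = DMSO with enzyme and 100% = substrate without enzyme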
FXN GAA850 act – activators of GAA850 frataxin (FXN) promoter. HEK293 lucGAA850 FXN promoter luciferase reporter, 24 h; percent of 10 µM SAHA response. activation, % at 6 µM. hit rate 0.56% among 360,000. AID 540364;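 active = activation above the average of all compounds screened plus 3 SD, cutoff fixed separately per campaign, cut at about 7.5% in these data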;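 note: 0% = DMSO wells and 100% = 10 µM SAHA wells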
KLK7 zymogen act – activates the human kallikrein-7 zymogen; P49862; purified proKLK7, EDANS-DABCYL substrate fluorescence; 100% is mature enzyme control, 0% vehicle; activation, % at 7 µM; hit rate 0.9% among 370,000;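 active = activation above the mean of all tested compounds plus 3 SD, computed per campaign excluding outliers beyond control limits, cut at about 13% in these data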
Target sequence (P49862 whole entry, looked up): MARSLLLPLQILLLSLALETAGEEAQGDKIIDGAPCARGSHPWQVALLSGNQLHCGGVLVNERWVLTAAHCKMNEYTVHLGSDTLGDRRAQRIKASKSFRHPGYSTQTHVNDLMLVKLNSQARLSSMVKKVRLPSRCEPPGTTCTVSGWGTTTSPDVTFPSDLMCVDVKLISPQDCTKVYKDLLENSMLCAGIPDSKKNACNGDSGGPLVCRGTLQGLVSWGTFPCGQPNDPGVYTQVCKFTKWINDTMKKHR
SMARCA2 act – activators of SMARCA2 function | MG213 cells, MMTV-luciferase reporter, dexamethasone, overnight | activation, % at 9.1 µM | hit rate 1% among 370,000 | AID 652017; in the data active = activation above about 7.8%;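 note: 0% = vehicle wells and 100% = reference activator wells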
FAS-TE inh conf – confirmation of human fatty acid synthase thioesterase inhibitors; shares compounds with FAS-TE inh; hit rate 45% among 2,300; AID 624325; recombinant FAS-TE, OMFH fluorogenic substrate, fluorescence; inhibition, % at 15 µM;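 active = compounds inhibiting the enzyme by at least 50% at 15 µM in any one of the replicates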;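 note: 0% = enzyme with DMSO only and 100% = wells lacking enzyme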
Starred values were filed as active, the others as inactive; x = no result given.

SMILES	FAS-TE inh	FXN GAA850 act	KLK7 zymogen act	SMARCA2 act	FAS-TE inh conf
O=[N+]([O-])c1ccc(NC(=S)NCCc2ccc(Cl)cc2)cc1	51*	-3	0	-12	37
COc1ccc(NC(=O)Cc2ccc(Cl)cc2)cc1S(=O)(=O)N1CCCCC1	14	0	1	-4	x
O=S(=O)(/N=C(/Sc1ccccc1)c1ccccc1)c1ccccc1	57*	-1	0	-2	32
Cc1ccc(NC(=O)C(OC(=O)c2ccc(C=O)cc2)c2ccccc2)cc1Cl (stereo unspecified)	50*	1	x	x	11
O=C(CN1C(=O)S/C(=C\c2ccccc2)C1=O)Nc1cc([N+](=O)[O-])ccc1O	81*	1	0	0	82*
Cc1nc(Nc2ccc(S(N)(=O)=O)cc2)sc1-c1ccccc1	12	2	1	3	x
COc1cccc(Nc2nc(C(N)COCc3ccccc3)cs2)n1 (stereo unspecified)	-9	4	1	1	x
CN(C)CCCN1C(=O)c2cccc3cccc(c23)C1=O	-7	2	2	6	x
CN1CCC(N(C)C(=S)NCCc2ccccc2)CC1	-3	4	0	-3	x
Cc1cc(C)c(NC(=O)COC(=O)c2cc([N+](=O)[O-])ccc2N2CCOCC2)c(C)c1	65*	2	0	-2	54*
O=Cc1c(Sc2ccccn2)nc2ccccn2c1=O	4	-2	1	0	x
CCCn1c(=O)c(C(=O)NCc2ccc(OC)c(OC)c2)c(O)c2ccccc21	8	-1	0	-1	x
CCc1nc2c(OCC(=O)c3ccc(F)cc3)cccn2c1N(C)C(=O)c1ccccc1F	-6	1	0	4	x
CCOC(=O)c1ccccc1NC(=O)c1cn(-c2ccc(OC)cc2)c(=O)c2ccccc12	26	2	-1	-1	x
O=C(Nc1cccc(C(F)(F)F)c1)c1cccnc1NCCO	-1	-1	1	-2	x
CC(=O)c1sc(NC(=O)c2ccc(C)c(C)c2)nc1C	-2	5	0	6	x
Nc1c(Cl)cc(-c2csc(N3CCCC3c3nc4cc(Cl)c(N5CCCCC5)cc4n3CCOCCO)n2)cc1Cl (stereo unspecified)	70*	0	-1	-1	18
CC(=O)c1cc2c(C)cc(=O)oc2cc1O	-3	1	-73	-1	x
NC(=O)COC(=O)c1cc(Cl)cc(Cl)c1N	-7	3	-8	-10	x
Cc1nn(Cc2ccccc2)c(C)c1C(=O)OCC(=O)c1cc(C)n(CC(F)(F)F)c1C	23	1	0	-3	x
Cc1ccc(S(=O)(=O)N(C)C)cc1NC(=O)[C@H](Cc1ccccc1)N1C(=O)c2ccccc2C1=O	53*	-1	0	-1	30
O=C(CSc1nc2ccccc2c(=O)n1-c1ccc(F)cc1)Nc1ccc(Cl)c(S(=O)(=O)N2CCOCC2)c1	78*	0	-2	-1	25
Cc1ccc(C(=O)NCCNc2ncc(C(F)(F)F)cc2Cl)cc1[N+](=O)[O-]	55*	1	-1	-5	60*
CC(C)COc1ccc(C(=O)N/C(=C\c2cccc([N+](=O)[O-])c2)C(=O)O)cc1	62*	0	-1	4	77*
Cc1ccc(/C=C2/NC(=O)N(c3ccccc3)C2=O)o1	-5	5	2	4	x
SMILES	FAS-TE inh	FXN GAA850 act	KLK7 zymogen act	SMARCA2 act	FAS-TE inh conf
CCOc1ccc(/C=C2\CCCc3c2nc2ccccc2c3C(=O)O)cc1OC	-142	0	x	x	x
O=C1/C(=C/c2ccc(O)c([N+](=O)[O-])c2)SC(=S)N1Cc1ccccc1	86*	1	0	0	11
COc1cc(NS(=O)(=O)c2ccc3[nH]c(=O)[nH]c3c2)cc(OC)c1	-2	1	0	0	x
COc1ccc(-c2nn(-c3ccccc3)cc2/C=N/NC(=O)c2cccc(S(=O)(=O)Nc3ccccc3OC)c2)cc1	54*	1	-3	-1	22
O=C(CSc1ccc([N+](=O)[O-])cn1)Nc1ccc2c(c1)OCO2	86*	-2	-1	0	57*
O=C(c1cccc(NS(=O)(=O)c2ccc(F)c(F)c2)c1)N1CCN(C(c2ccccc2)c2ccccc2)CC1	90*	3	0	-5	45
N#Cc1ccc(Oc2ccc(-c3nc4ccccc4nc3-c3ccccc3)cc2)cc1C#N	70*	3	-3	1	28
CC(C)c1ccc(/C=N/NC(=O)CN(c2cccc(Cl)c2Cl)S(C)(=O)=O)cc1	57*	1	0	0	58*
Cc1cc2c(cc1C)C(c1cccc([N+](=O)[O-])c1)CC(=O)N2 (stereo unspecified)	60*	-1	0	-4	79*
COc1ccc(C(=O)N/C(=C/c2cccc3ccccc23)C(=O)NCCc2c[nH]c3ccccc23)cc1OC	61*	-4	-6	-2	7
O=C(CN1C(=O)c2ccc([N+](=O)[O-])cc2C1=O)NCC1CCCO1 (stereo unspecified)	0	2	-1	-2	x
CS(=O)(=O)c1ccc(-c2csc(-c3cccnc3)n2)cc1	58*	3	0	-1	50*
C[C@@]12C(=O)Nc3ccc(Cl)cc3C(=O)N1[C@H]1c3cc(Br)ccc3OC[C@@H]1[C@@H]2c1ccccc1	91*	-7	0	0	33
COc1ccccc1C(=O)Nc1ccc(S(=O)(=O)N2CCc3ccccc32)cc1	51*	0	0	0	26
NC(=NC(=O)c1cccc(C(F)(F)F)c1)c1ccc(C(F)(F)F)cn1	28	1	0	6	x
O=C(COC(=O)c1cc(Cl)ccc1Cl)NC1CCCC1	17	2	1	-1	x
NNc1nc(-c2ccccc2Cl)c2cc(Br)ccc2n1	-2	1	-5	-1	x
COc1ccc(OC)c(S(=O)(=O)ON2C(=O)c3ccccc3C2=O)c1	79*	0	-1	-1	66*
COc1ccc(NC(=O)NCCCN2CCCC2=O)cc1	-6	4	0	-1	x
COc1ccccc1CN(C)C(=O)c1cccc(S(=O)(=O)N2CCc3ccccc3C2)c1	26	1	0	-3	x
CC1CCN(c2nc(Cl)nc(Nc3ccc([N+](=O)[O-])cc3)n2)CC1	54*	1	0	1	21
